Screens: PubChem, several laboratories
This is a sample that favours compounds with a hit; in the whole collection about 3.7% have one here.
Kir21 block: inhibitors of mouse Kir2.1 inward-rectifier potassium channel; hit rate 0.85% among 310,000; B-score at 10 µM; HEK293-Kir2.1, FluxOR thallium flux fluorescence; stronger effect = lower value; P35561; AID 1672;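 active means fluorescence ratio B-score at or below minus 3 SD of library scores, with starting-brightness B-score within 2 SD, cut at about -4.2 in these data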;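 further: channel flux triggered by added potassium and thallium sulfate stimulus; B-score of peak minus minimum fluorescence over baseline after thallium stimulus; more negative B-score means stronger Kir2.1 block with less thallium influx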
ANO1 activ: mouse TMEM16A channel activation, primary screen; Q8BHY3; HEK293 TMEM16A/YFP-H148Q/I152L, iodide quench fluorescence; stronger effect = lower value; B-score at 10 µM; hit rate 0.3% among 340,000; AID 623877;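 active means fluorescence-ratio B-score plate-corrected deviation score at least 3 library SD below zero, with starting fluorescence score within 5 deviations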;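 further: channel opened by trigger with iodide after compound preincubation; score built on the fluorescence ratio of max minus min over baseline; more negative score means more quench and so TMEM16A activation or potentiation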
CHT PAM: allosteric activators of human choline transporter CHT | Q9GZV3 | CHT-expressing cells, membrane potential dye, choline EC20; stronger effect = higher value; LV-AA mutant CHT in HEK293 cells | B-score at 10 µM | hit rate 0.49% among 310,000;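 active means initial fluorescence not abnormally high and integrated response B-score, plate-corrected, over 3 SD above library mean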
GPR7 antag: human neuropeptides B/W receptor 1 antagonism; P48145; GPR7-expressing cells, fluorescence antagonist assay; inhibition, % at 4.4 µM; hit rate 1.1% among 290,000; AID 1861; in the data active means inhibition above about 16%, passing the limit was not always enough;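 further: cells stimulated with the agonist NPW; 0% = agonist with vehicle and 100% = vehicle without agonist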
Target sequence (P48145 whole entry, looked up): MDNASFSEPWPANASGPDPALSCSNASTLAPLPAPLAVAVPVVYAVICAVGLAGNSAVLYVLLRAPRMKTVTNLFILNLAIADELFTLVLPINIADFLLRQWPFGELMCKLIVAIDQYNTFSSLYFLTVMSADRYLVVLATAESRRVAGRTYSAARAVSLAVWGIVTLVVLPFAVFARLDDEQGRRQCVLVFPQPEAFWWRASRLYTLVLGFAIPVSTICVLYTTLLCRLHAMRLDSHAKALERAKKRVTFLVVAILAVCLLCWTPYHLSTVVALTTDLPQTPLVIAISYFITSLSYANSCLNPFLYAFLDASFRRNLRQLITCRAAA
ANO1 block: inhibitors of mouse TMEM16A calcium-activated chloride channel; HEK293 TMEM16A/YFP iodide influx fluorescence, ionomycin; normalized B-score (activity score, 25-100; higher = stronger inhibition) at 10 µM; hit rate 1.2% among 310,000;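 active means ratio plate-corrected score three or more library SD toward inhibition, starting fluorescence score within five deviations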;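 further: score derived from kinetic fluorescence span divided by baseline fluorescence per well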
CHT inh: inhibitors of human choline transporter CHT. B-score at 10 µM. hit rate 0.86% among 310,000. Q9GZV3. CHT-expressing cells, membrane potential dye, choline response; stronger effect = lower value;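 active means B-score over 3 SD under the library average, and starting fluorescence ratio not unusually high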;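 further: choline stimulus applied at its EC90 after an EC20 pre-addition; B-score computed on integrated fluorescence ratio after choline addition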
GPR7 antag conf: human GPR7 antagonism, confirmation assay. hit rate 52% among 2,400. inhibition, % at 4.4 µM. GPR7-expressing cells, calcium fluorescence antagonist mode. shares compounds with GPR7 antag; in the data active means inhibition above about 24%;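 further: stimulated with the GPR7 agonist NPW; 0% = agonist plus vehicle and 100% = vehicle alone without agonist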
MCHR1 antag: counter-screen for GPR7 antagonists: antagonists of human MCHR1 | shares compounds with GPR7 antag | MCHR1-expressing cells, fluorescence antagonist assay | inhibition, % at 4.4 µM | hit rate 62% among 2,400 | AID 2148; in the data active means inhibition above about 22%;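 further: 0% = vehicle with agonist and 100% = vehicle without agonist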
Numbers without * were called inactive; i = inactive; nt = no result shown; ! = a repeat was not active.

SMILES	Kir21 block	ANO1 activ	CHT PAM	GPR7 antag	ANO1 block	CHT inh	GPR7 antag conf	MCHR1 antag
O=C(Cc1n[nH]c(=O)c2ccccc12)N1CCN(c2ccc(F)cc2)CC1	-0.07	i	i	21.7*	i	i	-7.3	4.0
CC(=O)Nc1ccc2nc(NC(=O)COc3cccc(C)c3)sc2c1	0.98	i	i	-1.4	i	i	nt	nt
CN1CCN(c2ccc(C(F)(F)F)cc2NC(=O)Nc2ccccc2)CC1	0.84	i	i	62.2*	i	i	43.0*	49.0*
Cc1ccc(-c2nc(NCCN(C)C)c3ccccc3n2)cc1	0.51	i	i	-1.0	i	i	nt	nt
Cc1onc(-c2ccccc2)c1C(=O)OCC(=O)Nc1cc(S(=O)(=O)N2CCOCC2)ccc1Cl	0.38	i	i	-11.0	i	i	nt	nt
COc1ccccc1C(=O)Nc1ccc2c(C)cc(=O)oc2c1	-0.58	i	i	42.0*	i	i	13.7	10.5
Cc1ccc(C2CC2C(=O)NNC(=S)Nc2cccc(C)c2)cc1 (stereo not given)	-0.33	i	i	-1.5	i	i	nt	nt
NNC(=O)c1cc(S(=O)(=O)N2CCOCC2)c[nH]1	nt	i	nt	nt	nt	nt	nt	nt
N=c1c(C(=O)NCCc2ccccc2)cc2c(=O)n3ccccc3nc2n1CC1CCCO1 (stereo not given)	0.24	i	i	47.6*	i	i	34.3*	19.9
CCCc1cc(C(=O)NNC(=S)NCC2CCCO2)cs1 (stereo not given)	0.97	i	i	-6.2	i	i	nt	nt
CCN1/C(=C/c2ccc3cc(C)ccc3[n+]2CC)Sc2cc(C)c(C)cc21	nt	i	nt	28.4*	nt	nt	29.7*	14.2
CC1=NN(C(C#N)c2ccccc2)C(c2ccccc2)C1 (stereo not given)	-2.94	i	i	36.7*	i	i	4.7	-2.5
CCCCCCCCCCCCCCCCn1cc[n+](C)c1	-3.86	i	i	31.2*!	25*!	i	94.3*	99.1*
CN(C)S(=O)(=O)c1cccc(NC(=O)COc2ccc(C(=O)c3ccccc3)cc2)c1	-0.1	i	i	32.0*	i	i	32.5*	59.9*
COC(=O)Nc1ccc(SCC(=O)c2cccc([N+](=O)[O-])c2)cc1	0.98	i	i	23.1*	i	i	20.3	60.3*
CCOc1ccc(-c2cccc(NC(=O)c3ccco3)c2)nn1	0.27	i	i	nt	i	i	nt	nt
Cc1ccccc1CN1C(=O)/C(=C\c2ccc(C(=O)NCCN3CCOCC3)cc2)Sc2ccccc21	-0.01	i	i	6.6	i	i	nt	nt
CCCCn1c(=N)n(CC(=O)c2ccc(Br)s2)c2ccccc21	-0.25	i	i	6.9	i	i	nt	nt
O=C(CSc1nnc(-c2ccccc2Cl)o1)N1CCOCC1	-0.06	i	i	2.0	i	i	nt	nt
O=C(O)c1cccc(Cn2c(Cl)c(/C=N/NC(=O)c3ccccc3Cl)sc2=O)c1	0.02	i	i	1.0	i	i	nt	nt
CC(=O)[C@@]1(O)[C@H](C)CC2C3CC=C4CC(OP(=O)(O)O)CC[C@]4(C)C3CC[C@@]21C (stereo not given in full)	0.67	i	i	28.4*	i	i	-6.8	8.1
Cc1c(N)cc2c(c1N)C(C)(C)CC2(C)C	nt	i	nt	nt	nt	nt	nt	nt
NC(=S)N/N=C/c1c(O)ccc2ccccc12	-0.18	i	i	23.3*	i	i	1.0	-0.6
O=C(COc1ccc(F)cc1)N1CCc2ccccc2C1	-0.64	i	i	28.0*	i	i	21.1	9.5
CC(C)CCNC(=O)C1CCN(S(=O)(=O)c2ccc3c(c2)CC(C)N3C(=O)C2CC2)CC1 (stereo not given)	1.32	i	i	25.1*	i	i	-8.8	17.6
SMILES	Kir21 block	ANO1 activ	CHT PAM	GPR7 antag	ANO1 block	CHT inh	GPR7 antag conf	MCHR1 antag
COc1ccc(-c2n[nH]c(C)c2-c2ccc(Cl)cc2)c(O)c1	-0.75	i	i	-3.1	i	i	nt	nt
Cn1nnnc1SCC(=O)Nc1ccc(Oc2ccccc2)cc1	0.08	i	i	21.6*	i	i	13.9	18.1
CC(C)CC(=O)Nc1ccc(C(=O)COC(=O)C2CCC2)cc1	-0.01	i	i	-13.2	i	i	nt	nt
Cc1cccc(C(c2c(C)nn(-c3ccccc3)c2N)c2c(C)nn(-c3ccccc3)c2N)c1	-1.76	i	i	21.1*	i	i	21.0	12.1
CC(C)c1ccc(NC(=O)C(c2ccc3c(c2)OCO3)N2CCCCC2)cc1 (stereo not given)	-0.1	i	i	24.4*	i	i	13.6	39.8*
CC(C)C[C@H]1CN=C(Nc2ccccc2)N1CCCCc1ccccc1	-3.06	i	i	39.2*	i	i	38.5*	26.9*
CCOC(=O)CN1CC23C=CC(O2)C(C(=O)NC2CCCCCC2)C3C1=O (stereo not given)	-0.02	i	i	-3.8	i	i	nt	nt
CC1CCc2c(nc3sc4c(c3c2N)CCCC4)C1 (stereo not given)	-0.47	i	i	22.5*	i	i	21.4	20.4
COc1cccc(CNCc2cccnc2)c1OCc1ccccc1	-1.68	i	i	19.2	i	i	nt	nt
COc1cccc(CN(c2ccccc2C(=O)O)S(=O)(=O)c2ccc(C)cc2)c1	nt	i	nt	nt	nt	nt	nt	nt
O=C(NCCCC1CCCC1)C1CCC(=O)N(Cc2cccc(F)c2)C1 (stereo not given)	0.01	i	i	-5.0	i	i	nt	nt
Cc1nnc(SCC(=O)NC2CCS(=O)(=O)C2)n1-c1ccccc1 (stereo not given)	0.07	i	i	24.8*	i	i	-9.6	11.6
CCOc1ccccc1CNC(=O)c1ccc(NC(=O)C2=CSCCO2)cc1	1.03	i	i	-0.3	i	i	nt	nt
CNc1cc(C)nc(-n2nc(C)cc2C)n1	-1.39	i	i	-1.3	i	i	nt	nt
O=C(Nc1cccc(Cl)c1)Nc1ccon1	2.58	i	i	-2.9	i	i	nt	nt
O=C(COc1ccc(S(=O)(=O)Nc2ccccc2)cc1)NCc1ccncc1	-1.43	i	i	-9.6	i	i	nt	nt
